Test results published in the supplement of paper PMC10849652.
Targets with a hit are over-represented here; the source holds about 8,800 in all. About 0.5% of all pairs of compound and target were hits.

Key:
Assay in all cases: log2 fold change, soluble protein after heating vs DMSO (PISA); higher = thermal stabilisation; K562 lysate, 10 uM; active = over 0.2 and 3.5 SD of the protein, either way, in both replicates (recomputed)
dasatinib = compound: Cc1nc(Nc2ncc(C(=O)Nc3c(C)cccc3Cl)s2)cc(N2CCN(CCO)CC2)n1 [dasatinib]
Outline: (§1)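 To prepare the extract, K562 pellets were dounce-homogenised in PBS pH 7.4 with 1 mM MgCl2, giving crude material at 1 mg/mL protein. This was treated with 10 μM compound for 30 min, then heated in aliquots for 3 min over 48°C-58°C before pooling and addition of NP-40 to 0.5% at 4°C. Centrifugation at 21,000xg for 90 min left soluble protein in the supernatant, which TMTpro 16plex LC-MS/MS quantified with equalised channel sums. Results are log-two fold changes in thermal stability compared with solvent controls, from duplicates.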

[1] = compound: Cn1cc(-c2ccc3c(c2)CCN3C(=O)Cc2cccc(C(F)(F)F)c2)c2c(N)ncnc21
Outline: as §1

quisinostat = compound: Cn1cc(CNCC2CCN(c3ncc(C(=O)NO)cn3)CC2)c2ccccc21 [quisinostat]
Outline: as §1

[2] = compound: NC(=O)Nc1cc(-c2cccc(F)c2)sc1C(=O)N[C@H]1CCCNC1
Outline: as §1

[3] = compound: NC(=O)c1cnc(N[C@@H]2CCCC[C@@H]2N)nc1Nc1cccc(-n2nccn2)c1
Outline: as §1

[4] = compound: NC1(c2ccc(-c3nc4ccn5c(=O)[nH]nc5c4cc3-c3ccccc3)cc2)CCC1
Outline: as §1

vorinostat = compound: O=C(CCCCCCC(=O)Nc1ccccc1)NO [vorinostat]
Outline: as §1

silmitasertib = compound: O=C(O)c1ccc2c(c1)nc(Nc1cccc(Cl)c1)c1ccncc12 [silmitasertib]
Outline: as §1

[5] = compound: O=C1NC(=O)C(c2cnc3ccccn23)=C1c1cn2c3c(cc(F)cc13)CN(C(=O)N1CCCCC1)CC2
Outline: as §1

[6] = compound: NCC(=O)Nc1ccc(-n2nc(C(F)(F)F)cc2-c2ccc3c(ccc4ccccc43)c2)cc1
Outline: as §1

entospletinib = compound: c1cn2cc(-c3ccc4cn[nH]c4c3)nc(Nc3ccc(N4CCOCC4)cc3)c2n1 [entospletinib]
Outline: as §1

nilotinib = compound: Cc1cn(-c2cc(NC(=O)c3ccc(C)c(Nc4nccc(-c5cccnc5)n4)c3)cc(C(F)(F)F)c2)cn1 [nilotinib]
Outline: as §1

[7] = compound: Cc1nc(Nc2n[nH]c3c2CN(C(=O)N[C@H](CN(C)C)c2ccccc2)C3(C)C)c2sccc2n1
Outline: as §1

[8] = compound: Cc1ncc(-c2ccnc(Nc3ccc(S(C)(=O)=O)cc3)n2)n1C(C)C
Outline: as §1

tipifarnib = compound: Cn1cncc1[C@@](N)(c1ccc(Cl)cc1)c1ccc2c(c1)c(-c1cccc(Cl)c1)cc(=O)n2C [tipifarnib]
Outline: as §1

Measured: log2 fold change

BICRA (UniProt Q9NZM4)
inactive: dasatinib 0.088 | [1] -0.1 | quisinostat 0.037 | [2] -0.004 | [3] 0.054 | [4] -0.382 | vorinostat 0.11 | silmitasertib -0.203 | [5] -0.076

AUH (UniProt Q13825)
inactive: dasatinib -0.274 | [1] 0.14 | quisinostat -0.002 | [2] -0.018 | [3] 0.193 | [4] -0.066 | [6] 0.1 | vorinostat -0.068 | silmitasertib 0.017 | [5] -0.063 | entospletinib -0.11

CANX (UniProt D6RHJ3)
inactive: nilotinib -0.055 | [7] 0.129 | [8] 0.191 | tipifarnib 0.126 | [3] -0.103 | [6] 0.012

BRAF (UniProt P15056)
inactive: [7] 0.011 | [8] -0.043 | [1] 0.002 | quisinostat -0.173 | tipifarnib -0.006 | [2] 0.018 | [3] 0.007 | [6] -0.001 | vorinostat -0.339 | silmitasertib 0.061 | [5] -0.008 | entospletinib 0.037

ATXN2 (UniProt F8WB06)
inactive: dasatinib -0.074 | [1] -0.053

CCDC130 (UniProt P13994)
inactive: quisinostat -0.583 | [2] -0.183 | [4] 0.259 | vorinostat -0.003 | silmitasertib 0.173 | [5] -0.306 | entospletinib -0.076

C3AR1 (UniProt Q16581)
Sequence of UniProt Q16581 (Q16581 whole entry, looked up): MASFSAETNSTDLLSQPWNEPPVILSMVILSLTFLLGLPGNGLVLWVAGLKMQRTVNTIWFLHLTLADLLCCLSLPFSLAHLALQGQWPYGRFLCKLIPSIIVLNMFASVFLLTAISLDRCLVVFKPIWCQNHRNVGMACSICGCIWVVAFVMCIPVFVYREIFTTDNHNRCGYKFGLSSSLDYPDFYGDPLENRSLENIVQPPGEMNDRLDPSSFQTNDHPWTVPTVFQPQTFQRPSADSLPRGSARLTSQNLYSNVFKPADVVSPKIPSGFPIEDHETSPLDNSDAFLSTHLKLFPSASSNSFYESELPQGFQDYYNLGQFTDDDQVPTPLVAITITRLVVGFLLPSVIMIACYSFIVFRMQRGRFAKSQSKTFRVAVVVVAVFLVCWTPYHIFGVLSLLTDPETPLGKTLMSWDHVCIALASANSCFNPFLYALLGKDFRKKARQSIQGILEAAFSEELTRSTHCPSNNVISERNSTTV
inactive: nilotinib -0.026 | [7] 0.286 | [8] -0.111 | quisinostat 0.065 | tipifarnib -0.036 | [2] -0.033 | [5] -0.013

BRAF, A0A2R8Y8E0
inactive: [6] 0.017 | entospletinib -0.082

CDK2 (UniProt P24941)
inactive: nilotinib -0.01 | dasatinib 0.018 | [1] 0.01 | quisinostat -0.077 | tipifarnib 0.011 | [2] 0.005 | [3] 0.067 | [4] -0.012 | [6] -0.02 | vorinostat 0.006 | silmitasertib 0.248 | [5] 0.202 | entospletinib 0.039

CENPV (UniProt Q7Z7K6)
active: nilotinib 1.5
inactive: [7] -0.184 | [8] 0.816 | quisinostat 0.038 | tipifarnib 0.08 | [2] -0.077 | [6] 0.396 | [5] 0.039 | entospletinib 0.084

CHD4, A0A2R8Y521
inactive: nilotinib -0.125 | [7] -0.088 | dasatinib -0.09 | [8] -0.156 | [1] -0.247 | tipifarnib 0.391 | [3] -0.174 | entospletinib -0.313

CAD (UniProt H7BZB3)
active: [4] 0.551
inactive: [6] 0.113 | vorinostat -0.54 | silmitasertib -0.006 | entospletinib -0.008

BTRC (UniProt Q9Y297)
inactive: nilotinib 0.006 | [7] 0.02 | [8] -0.003 | tipifarnib 0.02 | [3] 0.059 | [4] 0.031 | [6] 0.03 | silmitasertib 0.035 | entospletinib -0.004
active: vorinostat -0.342

CDKN1B (UniProt P46527)
Sequence of UniProt P46527 (P46527 whole entry, looked up): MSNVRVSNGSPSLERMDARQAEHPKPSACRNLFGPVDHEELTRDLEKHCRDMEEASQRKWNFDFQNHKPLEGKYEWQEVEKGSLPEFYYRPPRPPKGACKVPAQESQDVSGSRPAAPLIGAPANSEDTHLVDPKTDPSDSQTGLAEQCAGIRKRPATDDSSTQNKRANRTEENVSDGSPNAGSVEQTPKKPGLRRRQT
active: quisinostat 0.393
inactive: dasatinib 0.021 | [1] 0.034 | [2] -0.122 | [3] -0.035 | [4] 0.045 | [6] 0.062 | vorinostat -0.011 | silmitasertib 0.048 | [5] -0.067 | entospletinib -0.028

CACUL1 (UniProt Q86Y37)
inactive: dasatinib -0.094 | [1] 0.157 | quisinostat 0.025 | [2] 0.102 | [3] -0.1 | [4] -0.028 | [6] 0.176 | silmitasertib 0.024 | [5] -0.081 | entospletinib -0.056
active: vorinostat -0.543

ATE1 (UniProt O95260)
Sequence of UniProt O95260 (O95260 whole entry, looked up): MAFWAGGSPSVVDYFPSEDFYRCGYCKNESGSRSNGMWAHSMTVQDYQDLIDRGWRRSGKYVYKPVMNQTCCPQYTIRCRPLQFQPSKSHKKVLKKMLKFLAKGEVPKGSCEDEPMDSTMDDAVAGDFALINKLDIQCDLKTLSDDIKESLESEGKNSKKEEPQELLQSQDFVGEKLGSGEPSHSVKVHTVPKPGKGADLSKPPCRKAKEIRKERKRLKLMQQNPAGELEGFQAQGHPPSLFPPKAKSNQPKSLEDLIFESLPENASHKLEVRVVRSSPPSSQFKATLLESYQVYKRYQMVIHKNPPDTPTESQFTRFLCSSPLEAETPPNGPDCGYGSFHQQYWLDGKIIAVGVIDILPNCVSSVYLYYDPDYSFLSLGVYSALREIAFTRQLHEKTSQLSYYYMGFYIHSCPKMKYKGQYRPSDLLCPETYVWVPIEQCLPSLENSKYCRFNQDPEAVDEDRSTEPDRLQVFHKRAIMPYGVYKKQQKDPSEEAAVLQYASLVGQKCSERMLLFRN
inactive: quisinostat 0.019 | [2] -0.093 | [3] 0.026 | [5] 0.028

BTK isoform 2 (UniProt Q06187)
active: [2] 0.294 | [6] 0.439 | vorinostat -0.322
inactive: nilotinib 0.016 | [7] -0.002 | [8] 0.015 | [1] -0.005 | quisinostat -0.05 | tipifarnib -0.021 | [3] 0.032 | [4] -0.049 | silmitasertib 0.066 | [5] 0.012 | entospletinib 0.3

C8orf37 (UniProt Q96NL8)
Sequence of UniProt Q96NL8 (Q96NL8 whole entry, looked up): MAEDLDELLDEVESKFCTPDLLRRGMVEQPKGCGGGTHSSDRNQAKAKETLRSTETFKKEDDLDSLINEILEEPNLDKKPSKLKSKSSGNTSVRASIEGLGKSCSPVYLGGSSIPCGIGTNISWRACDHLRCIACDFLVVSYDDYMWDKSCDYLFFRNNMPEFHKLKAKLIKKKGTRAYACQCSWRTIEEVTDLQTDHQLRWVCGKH
inactive: dasatinib 0.083 | [1] 0.056 | quisinostat 0.004 | [2] -0.01 | [3] 0.298 | [4] 0.029 | [6] 0.206 | vorinostat 0.084 | silmitasertib 0.044 | [5] 0.008 | entospletinib -0.035

B3GALT6 (UniProt Q96L58)
inactive: dasatinib -0.148 | [1] 0.233 | quisinostat -0.086 | [2] 0.137 | [4] -0.174 | vorinostat 0.218 | silmitasertib -0.029 | [5] 0.071

CEP128 (UniProt Q6ZU80)
Sequence of UniProt Q6ZU80 (Q6ZU80 whole entry, looked up): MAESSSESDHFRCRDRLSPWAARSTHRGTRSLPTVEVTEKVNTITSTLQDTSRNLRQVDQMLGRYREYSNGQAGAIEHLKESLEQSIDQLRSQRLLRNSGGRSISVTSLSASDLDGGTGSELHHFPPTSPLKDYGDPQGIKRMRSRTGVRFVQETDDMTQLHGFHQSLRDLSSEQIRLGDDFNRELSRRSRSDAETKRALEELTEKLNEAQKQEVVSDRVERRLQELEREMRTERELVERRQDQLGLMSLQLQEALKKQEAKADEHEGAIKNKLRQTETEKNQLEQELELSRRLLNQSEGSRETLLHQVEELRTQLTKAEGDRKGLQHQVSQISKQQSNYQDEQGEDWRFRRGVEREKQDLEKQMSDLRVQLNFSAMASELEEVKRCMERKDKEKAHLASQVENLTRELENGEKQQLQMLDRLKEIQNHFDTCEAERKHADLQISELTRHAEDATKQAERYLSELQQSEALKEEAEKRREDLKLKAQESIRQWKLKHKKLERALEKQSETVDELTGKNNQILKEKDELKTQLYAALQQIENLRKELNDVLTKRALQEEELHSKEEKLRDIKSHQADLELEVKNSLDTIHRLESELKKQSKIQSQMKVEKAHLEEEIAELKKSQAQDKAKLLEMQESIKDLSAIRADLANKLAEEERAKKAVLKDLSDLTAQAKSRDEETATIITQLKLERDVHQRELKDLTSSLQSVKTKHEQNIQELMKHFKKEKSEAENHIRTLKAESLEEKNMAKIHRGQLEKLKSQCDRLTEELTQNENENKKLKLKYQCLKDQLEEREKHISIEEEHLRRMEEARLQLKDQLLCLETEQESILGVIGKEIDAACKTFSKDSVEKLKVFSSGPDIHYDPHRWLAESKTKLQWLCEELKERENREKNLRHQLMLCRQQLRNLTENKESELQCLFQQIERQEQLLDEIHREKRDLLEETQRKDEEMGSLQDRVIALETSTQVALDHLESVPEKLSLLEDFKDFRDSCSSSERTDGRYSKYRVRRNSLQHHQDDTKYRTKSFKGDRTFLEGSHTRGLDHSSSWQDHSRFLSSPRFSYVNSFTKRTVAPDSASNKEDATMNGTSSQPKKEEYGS
inactive: dasatinib -0.168 | [1] 0.041 | [6] 0.017 | entospletinib -0.081

CDKL5 (UniProt O76039)
inactive: dasatinib -0.095 | [1] 0.188 | quisinostat -0.283 | [2] -0.002 | [3] 0.069 | [6] 0.037 | [5] 0.011 | entospletinib 0.017

CCP110 (UniProt O43303)
inactive: dasatinib 0.063 | [1] -0.01 | quisinostat -0.062 | [2] 0.107 | [4] 0.055 | [6] -0.033 | vorinostat -0.102 | silmitasertib -0.131 | [5] -0.124 | entospletinib 0.045

CCDC85B (UniProt Q15834)
inactive: dasatinib 0.066 | [1] -0.034 | quisinostat 0.086 | [2] 0.044 | [3] -0.225 | [4] 0.188 | [6] -0.039 | vorinostat 0.088 | silmitasertib 0.042 | [5] -0.077 | entospletinib -0.397

CEP295 isoform 3 (UniProt Q9C0D2)
Sequence of UniProt Q9C0D2 (Q9C0D2 whole entry, looked up): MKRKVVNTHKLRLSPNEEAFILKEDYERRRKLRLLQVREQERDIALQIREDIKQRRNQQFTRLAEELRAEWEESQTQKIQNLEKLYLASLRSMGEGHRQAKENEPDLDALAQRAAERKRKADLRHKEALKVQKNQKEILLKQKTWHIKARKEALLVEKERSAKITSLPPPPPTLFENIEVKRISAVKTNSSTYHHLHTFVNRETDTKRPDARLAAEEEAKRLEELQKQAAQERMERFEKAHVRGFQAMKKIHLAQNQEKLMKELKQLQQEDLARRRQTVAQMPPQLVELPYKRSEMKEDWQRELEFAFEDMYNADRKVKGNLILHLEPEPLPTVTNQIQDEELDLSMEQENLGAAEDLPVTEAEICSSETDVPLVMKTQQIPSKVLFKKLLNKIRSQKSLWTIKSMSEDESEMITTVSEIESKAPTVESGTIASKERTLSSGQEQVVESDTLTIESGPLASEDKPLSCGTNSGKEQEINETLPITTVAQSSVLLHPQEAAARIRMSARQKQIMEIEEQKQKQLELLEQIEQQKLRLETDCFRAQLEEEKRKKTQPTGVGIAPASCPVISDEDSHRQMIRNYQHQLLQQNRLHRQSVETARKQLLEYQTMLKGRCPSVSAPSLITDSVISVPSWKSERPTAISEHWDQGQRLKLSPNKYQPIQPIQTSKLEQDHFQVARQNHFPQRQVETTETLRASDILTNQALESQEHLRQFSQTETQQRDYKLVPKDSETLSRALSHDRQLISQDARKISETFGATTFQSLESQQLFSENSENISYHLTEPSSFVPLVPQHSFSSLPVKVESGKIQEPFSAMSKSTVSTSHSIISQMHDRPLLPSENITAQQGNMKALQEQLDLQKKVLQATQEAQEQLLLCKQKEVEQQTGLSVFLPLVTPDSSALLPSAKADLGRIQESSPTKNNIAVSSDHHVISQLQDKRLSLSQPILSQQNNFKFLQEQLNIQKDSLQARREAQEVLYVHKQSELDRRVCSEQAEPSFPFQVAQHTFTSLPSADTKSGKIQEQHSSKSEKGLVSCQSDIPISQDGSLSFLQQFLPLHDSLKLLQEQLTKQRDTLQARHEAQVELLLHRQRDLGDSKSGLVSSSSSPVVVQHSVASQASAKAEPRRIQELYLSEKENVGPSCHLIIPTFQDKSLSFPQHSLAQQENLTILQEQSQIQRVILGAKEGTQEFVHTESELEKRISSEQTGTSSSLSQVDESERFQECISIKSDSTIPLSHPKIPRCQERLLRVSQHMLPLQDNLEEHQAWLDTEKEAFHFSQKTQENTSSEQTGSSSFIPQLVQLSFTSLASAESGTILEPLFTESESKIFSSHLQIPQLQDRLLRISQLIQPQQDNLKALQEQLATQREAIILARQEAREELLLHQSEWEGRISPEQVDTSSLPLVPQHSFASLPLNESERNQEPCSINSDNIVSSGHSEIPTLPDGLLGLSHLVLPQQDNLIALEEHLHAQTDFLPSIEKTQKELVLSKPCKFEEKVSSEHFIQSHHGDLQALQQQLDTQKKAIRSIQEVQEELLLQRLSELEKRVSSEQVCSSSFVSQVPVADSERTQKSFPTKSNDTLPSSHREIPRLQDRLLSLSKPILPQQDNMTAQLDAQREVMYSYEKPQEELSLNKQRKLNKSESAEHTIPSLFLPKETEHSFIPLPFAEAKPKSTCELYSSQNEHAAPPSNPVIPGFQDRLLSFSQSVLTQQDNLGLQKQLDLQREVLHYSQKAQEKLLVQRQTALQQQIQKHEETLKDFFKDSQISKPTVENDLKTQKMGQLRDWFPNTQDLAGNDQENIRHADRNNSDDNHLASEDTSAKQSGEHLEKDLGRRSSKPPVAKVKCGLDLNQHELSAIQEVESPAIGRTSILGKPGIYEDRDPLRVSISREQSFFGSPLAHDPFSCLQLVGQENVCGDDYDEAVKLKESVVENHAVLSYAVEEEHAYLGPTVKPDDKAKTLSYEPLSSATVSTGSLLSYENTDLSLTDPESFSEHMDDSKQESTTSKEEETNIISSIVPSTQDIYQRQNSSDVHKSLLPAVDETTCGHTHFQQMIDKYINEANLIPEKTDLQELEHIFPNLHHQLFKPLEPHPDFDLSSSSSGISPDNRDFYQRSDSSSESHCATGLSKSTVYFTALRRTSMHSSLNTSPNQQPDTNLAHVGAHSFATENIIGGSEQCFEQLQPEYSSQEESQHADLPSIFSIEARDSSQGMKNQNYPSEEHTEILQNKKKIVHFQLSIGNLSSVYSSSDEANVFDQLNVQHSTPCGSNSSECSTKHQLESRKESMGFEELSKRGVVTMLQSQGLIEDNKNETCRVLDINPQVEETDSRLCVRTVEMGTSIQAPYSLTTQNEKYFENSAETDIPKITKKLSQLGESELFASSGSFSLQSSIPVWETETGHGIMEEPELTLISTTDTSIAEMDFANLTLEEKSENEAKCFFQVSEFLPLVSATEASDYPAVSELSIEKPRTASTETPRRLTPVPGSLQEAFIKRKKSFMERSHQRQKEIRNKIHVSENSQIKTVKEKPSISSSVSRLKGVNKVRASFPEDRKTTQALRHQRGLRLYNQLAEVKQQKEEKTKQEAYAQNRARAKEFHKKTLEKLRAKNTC
inactive: nilotinib 0.016 | [7] 0.046 | [8] 0.006 | quisinostat 0.017 | tipifarnib 0.062 | [2] -0.038 | [3] 0.14 | [4] 0.046 | vorinostat -0.004 | silmitasertib 0.076 | [5] -0.076 | entospletinib 0.087

ATXN2 (UniProt F8WB05)
inactive: dasatinib 0.035 | [1] -0.058 | quisinostat -0.208 | [2] -0.025 | [3] 0.025 | [4] -0.394 | [6] 0.013 | vorinostat 0.011 | silmitasertib 0.271 | [5] 0.115 | entospletinib -0.016

CDAN1 (UniProt H3BPZ6)
inactive: quisinostat 0.093 | [2] 0.056 | [5] 0.006

ATF7IP2 (UniProt Q5U623)
inactive: nilotinib -0.003 | [7] 0.008 | [8] -0.089 | tipifarnib -0.064 | [2] 0.001 | [3] 0.036 | [4] -0.127 | [6] 0.066 | vorinostat 0.027 | silmitasertib 0.002 | [5] -0.048
active: quisinostat -0.336

CCAR2 (UniProt G3V119)
inactive: [3] -0.015
